The source made the active and inactive calls. How the source made its calls: active means hit-call score of the fitted dose curve at least 0.9, where 1 is the maximum; inactive means score below 0.9.
What was measured:
[1] = read-out: TIMP metallopeptidase inhibitor 1 (TIMP1), TIMP1 (gene 7076); assay: BSK_hDFCGF_TIMP1: BioMAP Diversity Plus: hDFCGF Assay for TIMP metallopeptidase inhibitor 1 (TIMP1) Biomarker Activity (AID 2283062); conditions: primary human foreskin fibroblasts; actives raise or lower the signal
How it was run: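 Human foreskin fibroblast primary cultures dosed for 24 h; secreted/surface TIMP-1 quantified by ELISA. Bidirectional curve fitting against DMSO baseline; cytotoxicity tracked in parallel cultures by SRB total-protein staining.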

[2] = read-out: Monokine induced gamma interferon (MIG), CXCL9 (gene 4283); assay: BSK_hDFCGF_MIG: BioMAP Diversity Plus: hDFCGF Assay for Monokine induced gamma interferon (MIG) Biomarker Activity (AID 2283063); conditions: primary human foreskin fibroblasts; actives raise or lower the signal
How it was run: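 MIG/CXCL9 measured by ELISA 24 h after dosing primary human skin fibroblasts. Activity fitted in both directions against DMSO controls. Cytotoxicity was checked in parallel cultures by SRB staining read at 560 nm.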

[3] = read-out: Matrix Metallopeptidase 1 (MMP1), MMP1 (gene 4312); assay: BSK_hDFCGF_MMP1: BioMAP Diversity Plus: hDFCGF Assay for Matrix Metallopeptidase 1 (MMP1) Biomarker Activity (AID 2283064); conditions: primary human foreskin fibroblasts; actives raise or lower the signal
How it was run: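 hDFCGF primary fibroblasts (human foreskin); chemical added; 24 h; MMP1 by ELISA; bidirectional fit vs DMSO.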

[4] = read-out: Intercellular Adhesion Molecule 1 (ICAM1), ICAM1 (gene 3383); assay: BSK_KF3CT_ICAM1: BioMAP Diversity Plus: KF3CT Assay for Intercellular Adhesion Molecule 1 (ICAM1) Biomarker Activity (AID 2283067); conditions: primary human keratinocytes with fibroblasts; actives raise or lower the signal
How it was run: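 Human keratinocyte–foreskin fibroblast co-culture was treated for 24 h. Cell-surface ICAM-1 was quantified by ELISA, fitted bidirectionally relative to DMSO. Cytotoxicity was checked in parallel cultures by SRB total-protein staining.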

[5] = read-out: Interferon-gamma inducible Protein 10 (IP10), CXCL10 (gene 3627); assay: BSK_KF3CT_IP10: BioMAP Diversity Plus: KF3CT Assay for Interferon-gamma inducible Protein 10 (IP10) Biomarker Activity (AID 2283068); conditions: primary human keratinocytes with fibroblasts; actives raise or lower the signal
How it was run: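 Human keratinocyte plus foreskin fibroblast primary co-culture exposed to test chemical for 24 h; IP-10 measured by ELISA. Concentration-response fitted bidirectionally against DMSO control as baseline.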

[6] = BSK_KF3CT_SRB: Viability Assessment in the BioMAP Diversity Plus: KF3CT Assay (AID 2283069); conditions: primary human keratinocytes with fibroblasts;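 further: total protein by sulforhodamine B staining as a cytotoxicity measure; fitted for both signal gain and loss against DMSO baseline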
How it was run: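 Keratinocytes co-cultured with foreskin fibroblasts (human primary); chemical added, 24 h; fix 10% TCA, stain 0.1% SRB, A560. Bidirectional fit vs DMSO.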

[7] = read-out: Interleukin-1 alpha (IL1a), IL1A (gene 3552); assay: BSK_KF3CT_IL1a: BioMAP Diversity Plus: KF3CT Assay for Interleukin-1 alpha (IL1a) Biomarker Activity (AID 2283070); conditions: primary human keratinocytes with fibroblasts; actives raise or lower the signal
How it was run: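 Chemicals were dosed onto co-cultured human keratinocytes and foreskin fibroblasts, IL-1a was quantified by ELISA at 24 h, and activity was fitted in both directions relative to DMSO controls.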

[8] = read-out: TIMP metallopeptidase inhibitor 2 (TIMP2), TIMP2 (gene 7077); assay: BSK_KF3CT_TIMP2: BioMAP Diversity Plus: KF3CT Assay for TIMP metallopeptidase inhibitor 2 (TIMP2) Biomarker Activity (AID 2283071); conditions: primary human keratinocytes with fibroblasts; actives raise or lower the signal
How it was run: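 Co-culture of human primary keratinocytes and foreskin fibroblasts, measured 24 h after chemical dosing. TIMP-2 quantified by ELISA and fitted in both directions relative to DMSO. Cytotoxicity checked in parallel cultures by SRB total-protein staining.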

[9] = read-out: Transforming growth factor beta 1 (TGFb1), TGFB1 (gene 7040); assay: BSK_KF3CT_TGFb1: BioMAP Diversity Plus: KF3CT Assay for Transforming growth factor beta 1 (TGFb1) Biomarker Activity (AID 2283072); conditions: primary human keratinocytes with fibroblasts; actives raise or lower the signal
How it was run: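 Human keratinocyte/foreskin fibroblast co-culture; TGF-b1 measured by ELISA 24 h after dosing, fitted bidirectionally versus DMSO. Cytotoxicity checked in parallel cultures by total protein (SRB staining, 560 nm).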

[10] = read-out: C-C motif chemokine 2 (Homo sapiens) (UniProt P13500); assay: BSK_KF3CT_MCP1: BioMAP Diversity Plus: KF3CT Assay for Monocyte Chemoattractant Protein 1 (MCP1/CCL2) Biomarker Activity (AID 2283073); conditions: primary human keratinocytes with fibroblasts; actives raise or lower the signal
How it was run: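 Human keratinocyte–foreskin fibroblast co-culture; MCP-1 measured by ELISA 24 h after dosing. Bidirectional fit vs DMSO; cytotoxicity tracked by SRB total protein in parallel cultures.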

[11] = read-out: Matrix Metallopeptidase 9 (MMP9), MMP9 (gene 4318); assay: BSK_KF3CT_MMP9: BioMAP Diversity Plus: KF3CT Assay for Matrix Metallopeptidase 9 (MMP9) Biomarker Activity (AID 2283074); conditions: primary human keratinocytes with fibroblasts; actives raise or lower the signal
How it was run: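 Human keratinocyte/foreskin fibroblast co-culture; compound added; 24 h; MMP-9 by ELISA; bidirectional fit vs DMSO baseline.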

[12] = read-out: urokinase plasminogen activator (uPA), PLAU (gene 5328); assay: BSK_KF3CT_uPA: BioMAP Diversity Plus: KF3CT Assay for urokinase plasminogen activator (uPA) Biomarker Activity (AID 2283075); conditions: primary human keratinocytes with fibroblasts; actives raise or lower the signal
How it was run: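 ELISA readout of uPA, analyzed for signal gain or loss relative to DMSO, from a human primary keratinocyte–foreskin fibroblast co-culture measured 24 h after chemical treatment.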

CD40, CD40 (gene 958) = assay: BSK_LPS_CD40: BioMAP Diversity Plus: LPS Assay for CD40 Biomarker Activity (AID 2283076); conditions: primary human HUVEC with PBMC; actives raise or lower the signal
How it was run: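 HUVEC plus PBMC co-culture stimulated with LPS; CD40 quantified by ELISA 24 h after compound dosing. Fitting was bidirectional relative to DMSO. SRB staining of parallel cultures flagged overt cytotoxicity.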

[13] = read-out: E-selectin (Homo sapiens) (UniProt P16581); assay: BSK_LPS_Eselectin: BioMAP Diversity Plus: LPS Assay for Eselectin Biomarker Activity (AID 2283077); conditions: primary human HUVEC with PBMC; actives raise or lower the signal
How it was run: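 Human umbilical vein endothelial cells co-cultured with PBMC under LPS stimulation; cell-surface E-selectin measured by ELISA 24 h after dosing. Change in either direction versus DMSO, with SRB total-protein staining in parallel cultures for cytotoxicity.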

[14] = read-out: Interleukin-8 (IL8), CXCL8 (gene 3576); assay: BSK_LPS_IL8: BioMAP Diversity Plus: LPS Assay for Interleukin-8 (IL8) Biomarker Activity (AID 2283078); conditions: primary human HUVEC with PBMC; actives raise or lower the signal
How it was run: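 Human umbilical vein endothelial cells co-cultured with PBMC, LPS-stimulated, exposed to compound for 24 h. IL-8 quantified by ELISA; fitted in both directions against DMSO, with SRB total-protein staining of parallel cultures for cytotoxicity.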

[15] = BSK_LPS_SRB: Viability Assessment in the BioMAP Diversity Plus: LPS Assay (AID 2283079); conditions: primary human HUVEC with PBMC;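 further: total protein by sulforhodamine B absorbance as a cytotoxicity measure; measured one day after compound addition; fitted in both directions against DMSO so loss or gain of signal counts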
How it was run: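 Co-culture of human umbilical vein endothelial cells and PBMC, read 24 h after dosing. Total protein by 0.1% SRB staining after 10% TCA fixation, absorbance at 560 nm; bidirectional fit against DMSO.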

[16] = read-out: Interleukin-1 alpha (IL1a), IL1A (gene 3552); assay: BSK_LPS_IL1a: BioMAP Diversity Plus: LPS Assay for Interleukin-1 alpha (IL1a) Biomarker Activity (AID 2283080); conditions: primary human HUVEC with PBMC; actives raise or lower the signal
How it was run: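 Human umbilical vein endothelial cells co-cultured with PBMC and stimulated with LPS; IL-1a measured by ELISA 24 h after dosing. Bidirectional fitting against DMSO; cytotoxicity checked by SRB staining in parallel cultures.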

[17] = read-out: Monocyte Chemoattractant Protein-1 (MCP1), CCL2 (gene 6347); assay: BSK_LPS_MCP1: BioMAP Diversity Plus: LPS Assay for Monocyte Chemoattractant Protein-1 (MCP1) Biomarker Activity (AID 2283081); conditions: primary human HUVEC with PBMC; actives raise or lower the signal
How it was run: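 Human umbilical vein endothelial cells co-cultured with PBMC, LPS-stimulated; secreted MCP-1 measured by ELISA 24 h after compound addition. Bidirectional curve fitting against DMSO baseline; SRB total-protein staining in parallel cultures for cytotoxicity.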

[18] = read-out: Plasminogen activator inhibitor-1 (PAI1), SERPINE1 (gene 5054); assay: BSK_hDFCGF_PAI1: BioMAP Diversity Plus: hDFCGF Assay for Plasminogen activator inhibitor-1 (PAI1) Biomarker Activity (AID 2283066); conditions: primary human foreskin fibroblasts; actives raise or lower the signal
How it was run: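 Human foreskin fibroblast primary cells, 24 h chemical exposure; PAI-1 measured by ELISA. Bidirectional fitting relative to DMSO; parallel cultures stained with SRB for total protein to flag overt cytotoxicity.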

[19] = read-out: Vascular cell adhesion molecule 1 (VCAM1), VCAM1 (gene 7412); assay: BSK_hDFCGF_VCAM1: BioMAP Diversity Plus: hDFCGF Assay for Vascular cell adhesion molecule 1 (VCAM1) Biomarker Activity (AID 2283065); conditions: primary human foreskin fibroblasts; actives raise or lower the signal
How it was run: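 Human foreskin fibroblast primary cells dosed with chemical, VCAM-1 measured by ELISA at 24 h. Bidirectional curve fitting relative to DMSO as negative control/baseline.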

Measured: outcome

Sequence of E-selectin (Homo sapiens) (P16581 whole entry, looked up): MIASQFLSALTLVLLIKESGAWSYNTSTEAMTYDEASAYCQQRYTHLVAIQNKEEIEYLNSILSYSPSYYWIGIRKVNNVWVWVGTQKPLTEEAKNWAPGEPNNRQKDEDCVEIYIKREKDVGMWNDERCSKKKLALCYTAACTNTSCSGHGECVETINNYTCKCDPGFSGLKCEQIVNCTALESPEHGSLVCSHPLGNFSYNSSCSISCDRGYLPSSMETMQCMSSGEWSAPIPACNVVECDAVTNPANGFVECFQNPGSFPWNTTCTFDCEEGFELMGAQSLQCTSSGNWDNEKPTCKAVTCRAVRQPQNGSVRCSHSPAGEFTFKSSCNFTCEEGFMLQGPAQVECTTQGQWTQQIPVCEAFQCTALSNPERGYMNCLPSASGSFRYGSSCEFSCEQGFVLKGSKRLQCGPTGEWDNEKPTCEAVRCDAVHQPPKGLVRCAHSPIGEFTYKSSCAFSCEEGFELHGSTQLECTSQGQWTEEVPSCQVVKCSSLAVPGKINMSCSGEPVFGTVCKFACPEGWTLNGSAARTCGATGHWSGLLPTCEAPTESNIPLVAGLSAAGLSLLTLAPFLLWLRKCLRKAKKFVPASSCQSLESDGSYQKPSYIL

CCCSC(=O)N(CCC)CCC
inactive: [1] | [2] | [3] | [4] | [5] | [6] | [7] | [8] | [9] | [10] | [11] | [12] | CD40, CD40 (gene 958) | [13] | [14] | [15] | [16] | [17]

CC(O)CCO (stereo unspecified)
inactive: [1] | [2] | [3] | [18] | [4] | [5] | [6] | [7] | [8] | [9] | [10] | [11] | [12] | CD40, CD40 (gene 958) | [13] | [14] | [15] | [16] | [17]

Cn1cc(-c2ccccc2)c(=O)c(-c2cccc(C(F)(F)F)c2)c1
inactive: [1] | [2] | [19] | [18] | [4] | [5] | [6] | [7] | [8] | [9] | [10] | [11] | [12] | CD40, CD40 (gene 958) | [13] | [14] | [15] | [16] | [17]

From PubChem BioAssay (EPA / NIEHS)
